The source of these data is PubChem BioAssay (NCI).

The nature of experiment [1]: NCI Yeast Anticancer Drug Screen. Data for the rad50 strain (AID 155).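 Note: 0% = growth of vehicle-only cultures of the same strain.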 Particulars: S. cerevisiae rad50 strain growth inhibition, stronger effect = higher value. An outline of the steps: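 Genetically altered yeast (DNA repair pathway); compound treatment; growth inhibition vs vehicle ctrl.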
The nature of experiment [2]: NCI Yeast Anticancer Drug Screen. Data for the mec2-1 strain (AID 157). The settings on record: S. cerevisiae mec2-1 strain, stronger effect = higher value. In outline:
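Compounds were applied to mec2-1 yeast cells. Their growth was then compared with that of vehicle-treated cultures to give growth inhibition.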

The nature of experiment [3]: NCI Yeast Anticancer Drug Screen. Data for the sgs1 mgt1 strain (AID 161).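 Note: 0% = growth of cultures given vehicle only.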 Particulars: S. cerevisiae sgs1 mgt1 strain, stronger effect = higher value. An outline of the steps: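 This yeast growth screen uses a strain with defined DNA-repair lesions; compound-treated growth is compared with vehicle-treated growth.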
Experiment [4] can be described thus: NCI Yeast Anticancer Drug Screen. Data for the cln2 rad14 strain (AID 165).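 Note: 0% = growth equal to vehicle treated cultures.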 Particulars: S. cerevisiae cln2 rad14 strain, stronger effect = higher value. In outline: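 Strain: cln2 rad14 yeast, altered in cell cycle control and DNA damage repair. Read-out: growth inhibition vs vehicle.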
Experiment [5] in a line: NCI Yeast Anticancer Drug Screen. Data for the bub3 strain (AID 167). The settings on record: S. cerevisiae bub3 mutant strain, stronger effect = higher value. An outline of the steps:
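Yeast carrying a defined mutation is treated with each compound, and growth is compared with that of vehicle-exposed cells to give inhibition.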

Experiment [6] can be described thus: NCI Yeast Anticancer Drug Screen. Data for the mlh1 rad18 strain (AID 175). The settings on record: S. cerevisiae mlh1 rad18 strain growth inhibition, stronger effect = higher value. An outline of the steps: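 A repair-deficient yeast strain is exposed to test compound, and growth is scored relative to vehicle-treated controls.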
Setting [7] is: at 5.0 µM (retest, dose inferred, filed as 0.5).
[8] abbreviates: at 50.0 µM (retest, dose inferred, filed as 5.0).

“And” between values parts separate entries of the source, which are not always exact repeats. Equal entries are not always repeated. About 79,000 compounds went through this panel and 15% of them were active in at least one assay; those are over-represented in the sample as a whole. Unmarked numbers belong to inactive results. The source made the active and inactive calls. Cut-off read from the data, not from the text of the source: active = growth inhibition above about 70%; inactive = the rest.

In the case of `c1ccc(CCNCc2ccccc2)cc1`, the growth inhibition in experiment [1] (setting [7]) was -2%; in experiment [1] (setting [8]) it was 3%; in experiment [1] (at 50.0 µM), -2.35% and 6.05%; in experiment [2] (setting [7]), -2%; in experiment [2] (setting [8]) it was 2%; in experiment [2] (at 50.0 µM), 6.45% and 3.8%. Also, the growth inhibition was -4% in experiment [3] (setting [7]); 0% in experiment [3] (setting [8]); -7.05% and -3.9% in experiment [3] (at 50.0 µM); 0% in experiment [4] (setting [7]); 4% in experiment [4] (setting [8]); 54% and -3.45% in experiment [4] (at 50.0 µM). Also, the growth inhibition in experiment [5] (setting [7]) was 5%; in experiment [5] (setting [8]), 4%; in experiment [5] (at 50.0 µM), -7.5% and 16.1%; in experiment [6] (setting [7]), 3%; in experiment [6] (setting [8]), 6%; in experiment [6] (at 50.0 µM), 0.4% and 3.2%.
In the case of `CCN(CC)C1CC(O[C@H]2C[C@](O)(C(=O)CO)Cc3c(O)c4c(c(O)c32)C(=O)c2c(OC)cccc2C4=O)OC(C)C1O` (some centres undefined), the growth inhibition was 98% (active) in experiment [1] (setting [7]); 98% (active) in experiment [1] (setting [8]); 99.2% (active) in experiment [1] (at 50.0 µM); 99% (active) in experiment [2] (setting [7]); 99% (active) in experiment [2] (setting [8]); 99.3% (active) in experiment [2] (at 50.0 µM). Further, the growth inhibition is 99% (active) in experiment [3] (setting [7]); 99% (active) in experiment [3] (setting [8]); 99.5% (active) in experiment [3] (at 50.0 µM); 97% (active) in experiment [4] (setting [7]); 98% (active) in experiment [4] (setting [8]); 98.8% (active) in experiment [4] (at 50.0 µM). For the same compound, the growth inhibition in experiment [5] (setting [7]) is 98% (active); in experiment [5] (setting [8]), 99% (active); in experiment [5] (at 50.0 µM), 99% (active); in experiment [6] (setting [7]), 98% (active); in experiment [6] (setting [8]) it was 96% (active); in experiment [6] (at 50.0 µM), 99.3% (active).
Regarding `CC(=O)OC1CCC2(C)C3CCC4(C)C(OC(=O)c5ccccc5)CCC4C3CC(Br)C2(O)C1` (centres undefined), the growth inhibition in experiment [1] (setting [7]) is 35%; in experiment [1] (setting [8]), 56%; in experiment [1] (at 50.0 µM) it was 87.1% (active); in experiment [2] (setting [7]) it was 27%; in experiment [2] (setting [8]), 39%; in experiment [2] (at 50.0 µM), 87.9% (active). Also, the growth inhibition in experiment [3] (setting [7]) is 44%; in experiment [3] (setting [8]), 64%; in experiment [3] (at 50.0 µM), 89.5% (active); in experiment [4] (setting [7]) it was 40%; in experiment [4] (setting [8]), 44%; in experiment [4] (at 50.0 µM), 90.8% (active). Also, the growth inhibition is 45% in experiment [5] (setting [7]); 56% in experiment [5] (setting [8]); 86.8% (active) in experiment [5] (at 50.0 µM); 42% in experiment [6] (setting [7]); 56% in experiment [6] (setting [8]); 85.7% (active) in experiment [6] (at 50.0 µM).
For `C[n+]1c(/C=C/c2ccc(O)c3ncccc23)[se]c2ccccc21`, the growth inhibition is 22% in experiment [1] (setting [7]); 93% (active) in experiment [1] (setting [8]); 93.4% (active) in experiment [1] (at 50.0 µM); 2% in experiment [2] (setting [7]); 90% (active) in experiment [2] (setting [8]); 93.5% (active) in experiment [2] (at 50.0 µM). The growth inhibition in experiment [3] (setting [7]) was 24%; in experiment [3] (setting [8]) it was 91% (active); in experiment [3] (at 50.0 µM) it was 92.3% (active); in experiment [4] (setting [7]) it was 11%; in experiment [4] (setting [8]), 88% (active); in experiment [4] (at 50.0 µM) it was 92% (active). Besides, the growth inhibition in experiment [5] (setting [7]) is 2%; in experiment [5] (setting [8]) it was 91% (active); in experiment [5] (at 50.0 µM), 93% (active); in experiment [6] (setting [7]), 43%; in experiment [6] (setting [8]) it was 90% (active); in experiment [6] (at 50.0 µM), 93.4% (active).
With `COC(=O)CCCCCCCCC[CH2][Hg][Cl]`, the growth inhibition is 99% (active) in experiment [1] (setting [7]); 99% (active) in experiment [1] (setting [8]); 95% (active) in experiment [1] (at 50.0 µM); 100% (active) in experiment [2] (setting [7]); 99% (active) in experiment [2] (setting [8]); 97.5% (active) in experiment [2] (at 50.0 µM). The growth inhibition in experiment [3] (setting [7]) is 99% (active); in experiment [3] (setting [8]) it was 99% (active); in experiment [3] (at 50.0 µM), 98% (active); in experiment [4] (setting [7]) it was 99% (active); in experiment [4] (setting [8]), 98% (active); in experiment [4] (at 50.0 µM), 97.3% (active). The growth inhibition in experiment [5] (setting [7]) is 99% (active); in experiment [5] (setting [8]), 99% (active); in experiment [5] (at 50.0 µM) it was 98.4% (active); in experiment [6] (setting [7]), 100% (active); in experiment [6] (setting [8]), 99% (active); in experiment [6] (at 50.0 µM) it was 98.4% (active).
Take `Cc1cc(N(CCCl)CCCl)ccc1CN1CCCN(Cc2ccc(N(CCCl)CCCl)cc2C)C1c1cccc(F)c1`: the growth inhibition in experiment [1] (setting [7]) was 6%; in experiment [1] (setting [8]), 97% (active); in experiment [1] (at 50.0 µM) it was 40.8%; in experiment [2] (setting [7]), -27%; in experiment [2] (setting [8]) it was 99% (active); in experiment [2] (at 50.0 µM), 18%. Also, the growth inhibition in experiment [3] (setting [7]) is 1%; in experiment [3] (setting [8]), 98% (active); in experiment [3] (at 50.0 µM) it was 80.5% (active); in experiment [4] (setting [7]), 2%; in experiment [4] (setting [8]), 97% (active); in experiment [4] (at 50.0 µM) it was -0.15%. Besides, the growth inhibition in experiment [5] (setting [7]) was 3%; in experiment [5] (setting [8]), 98% (active); in experiment [5] (at 50.0 µM), 2.15%; in experiment [6] (setting [7]), 8%; in experiment [6] (setting [8]), 95% (active); in experiment [6] (at 50.0 µM) it was 76.5% (active).
For `CCN1/C(=C\c2ccc3cc(C)ccc3[n+]2CC)[Se]c2ccccc21`, the growth inhibition in experiment [1] (setting [7]) is 98% (active); in experiment [1] (setting [8]) it was 98% (active); in experiment [1] (at 50.0 µM), 99.2% (active); in experiment [2] (setting [7]), 100% (active); in experiment [2] (setting [8]), 100% (active); in experiment [2] (at 50.0 µM), 99.4% (active). Moreover, the growth inhibition in experiment [3] (setting [7]) was 95% (active); in experiment [3] (setting [8]), 99% (active); in experiment [3] (at 50.0 µM), 99.5% (active); in experiment [4] (setting [7]), 98% (active); in experiment [4] (setting [8]) it was 94% (active); in experiment [4] (at 50.0 µM), 99.5% (active). The growth inhibition in experiment [5] (setting [7]) was 95% (active); in experiment [5] (setting [8]) it was 99% (active); in experiment [5] (at 50.0 µM) it was 97% (active); in experiment [6] (setting [7]), 99% (active); in experiment [6] (setting [8]), 99% (active); in experiment [6] (at 50.0 µM), 99.5% (active).
On to `CN(CCO)CCO`, for which the growth inhibition in experiment [1] (setting [7]) was 18%; in experiment [1] (setting [8]), 86% (active); in experiment [1] (at 50.0 µM), 6.55% and -12.4%; in experiment [2] (setting [7]) it was 3%; in experiment [2] (setting [8]), 26%; in experiment [2] (at 50.0 µM) it was 7.5% and 36.6%. The growth inhibition in experiment [3] (setting [7]) was 5%; in experiment [3] (setting [8]), 43%; in experiment [3] (at 50.0 µM), -0.35% and 15.9%; in experiment [4] (setting [7]), 1%; in experiment [4] (setting [8]), 21%; in experiment [4] (at 50.0 µM) it was -8.05% and 58.9%. Further, the growth inhibition in experiment [5] (setting [7]) is 1%; in experiment [5] (setting [8]), 6%; in experiment [5] (at 50.0 µM), -9.75% and 30.8%; in experiment [6] (setting [7]), 10%; in experiment [6] (setting [8]) it was 38%; in experiment [6] (at 50.0 µM), -11.8% and 21.9%.
